Sampled rows, rich in hits. Any-hit rate of the full collection: about 5.9%.
Rtt109 Vps75: inhibitors of C. albicans Rtt109/Vps75 HAT, primary screen, biochemical, ThioGlo CoA-SH fluorescence, plate reader | Histone acetyltransferase RTT109 (Candida albicans (strain SC5314 / ATCC MYA-2876)), … | purified Rtt109/Vps75, 4 h | inhibition, % at 34.9 µM | 0.16% of 330,000 active | AID 540336, 2011;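 active = inhibition of at least 50% in every replicate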
LANA-H2A inh: blockers of LANA interaction with H2A/H2B – biochemical, FP readout, HTS, primary screen; cell-free LANA-H2A/H2B peptide, fluorescence polarization; inhibition, % (no concentration beside the values); 0.6% of 320,000 active; Protein LANA1 (Human herpesvirus 8 type P (isolate GK18)), Q9QR71; in the data active = inhibition mostly above about 10%, no sharp cut-off; inactive = mostly below about 6.7%
ABHD5-PLIN5 inh: ABHD5-PLIN5 interaction inhibitors, primary screen, cell lysate, split luciferase complementation, luminescence; Perilipin-5 (Homo sapiens) + 1-acylglycerol-3-phosphate O-acyltransferase ABHD5 (Homo …; Split G. princeps luciferase complementation, 4 h; inhibition, % at 4 µM; 0.78% of 360,000 active;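 active = inhibition above the mean inhibition across every tested compound plus 3 SD, cut at about 22% in these data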;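 note: 0% = DMSO only wells and the 100% control is not disclosed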
PRMT1 FP inh: PRMT1 methyltransferase inhibitors, primary screen, biochemical, fluorescence polarization | AID 652257, 2013 | inhibition, % at 2.79 µM | Protein arginine N-methyltransferase 1 (Homo sapiens), Q99873 | 1.3% of 370,000 active | recombinant PRMT1, activity-based probe fluorescence polarization;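 active = inhibition above about 21% made by adding two undisclosed values, limit read from the data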
Target sequence (Q99873 whole entry, looked up): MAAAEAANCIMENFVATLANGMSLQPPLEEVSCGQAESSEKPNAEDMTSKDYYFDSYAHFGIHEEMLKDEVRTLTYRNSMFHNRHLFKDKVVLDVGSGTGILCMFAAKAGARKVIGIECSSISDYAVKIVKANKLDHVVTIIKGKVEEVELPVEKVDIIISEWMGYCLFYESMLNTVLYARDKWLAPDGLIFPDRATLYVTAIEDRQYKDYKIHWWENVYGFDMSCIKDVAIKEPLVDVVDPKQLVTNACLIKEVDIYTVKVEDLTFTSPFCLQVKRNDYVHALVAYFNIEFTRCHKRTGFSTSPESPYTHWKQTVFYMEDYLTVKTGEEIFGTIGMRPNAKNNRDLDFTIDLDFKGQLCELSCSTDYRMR
rCAG RNA binder: binders of r(CAG) RNA repeats, primary screen, biochemical, fluorescence; r(CAG) RNA repeat, TO-PRO-1 dye displacement fluorescence; inhibition, % at 3 µM; 1.3% of 370,000 active; AID 651821, 2012;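 active = inhibition above the plate cutoff, the mean of all test compounds on that plate plus 3 SD, cut at about 35% in these data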;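 note: 0% = DMSO alone and 100% = 100 µM mitoxantrone as full dye displacement; higher means more dye released from RNA so lower well fluorescence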
ALR inh: inhibitors of human ALR sulfhydryl oxidase, primary screen, biochemical, H2O2 detection, HRP-luminol luminescence, single point; purified ALR, DTT oxidation; inhibition, % (test concentration not listed); 3.8% of 290,000 active; AID 485317, 2010; FAD-linked sulfhydryl oxidase ALR (Homo sapiens), P55789;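 active = mean replicate inhibition above about 79%, with every replicate also reaching it, limit read from the data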
Target sequence (P55789 whole entry, looked up): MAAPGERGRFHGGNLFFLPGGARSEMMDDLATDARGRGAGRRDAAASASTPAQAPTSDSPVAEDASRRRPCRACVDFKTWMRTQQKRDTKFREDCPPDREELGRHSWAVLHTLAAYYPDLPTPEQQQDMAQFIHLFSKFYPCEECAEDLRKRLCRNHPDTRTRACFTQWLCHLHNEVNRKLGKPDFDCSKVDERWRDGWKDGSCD
rCAG binder conf: small molecules binding CAG repeat RNA – biochemical, fluorescence, confirmation; r(CAG) RNA repeat, TO-PRO-1 dye displacement fluorescence; 70% of 4,300 active; inhibition, % at 3 µM; shares compounds with rCAG RNA binder;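 active = inhibition above a per-plate cutoff, the mean inhibition of sample wells plus 3 SD, cut at about 35% in these data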;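 note: loss of TO-PRO-1 fluorescence as compound displaces dye from 1x1 AA loop RNA; 0% = DMSO only wells and 100% = 100 µM mitoxantrone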
dCAG dye counter: displacement of TO-PRO-1 from CAG DNA duplex, counter-screen for rCAG RNA repeat binder project, biochemical, fluorescence, TO-PRO-1 dye, d(CAG) DNA oligo; 94% of 4,300 active; d(CAG) DNA oligo TO-PRO-1 dye displacement; inhibition, % at 3 µM; shares compounds with rCAG RNA binder;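 active = inhibition above its plate's cutoff, the mean test-well inhibition plus 3 SD, cut at about 4.8% in these data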;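 note: 0% = DNA dye mix with DMSO and 100% = 100 µM mitoxantrone; hits displace the dye from DNA and so lower well fluorescence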
The depositor's hits bear a star; . = no result shown.

SMILES	Rtt109 Vps75	LANA-H2A inh	ABHD5-PLIN5 inh	PRMT1 FP inh	rCAG RNA binder	ALR inh	rCAG binder conf	dCAG dye counter
COc1ccc(-c2cc(CNc3nc(NC(C)C)nc4cc(-c5ccccc5)sc34)on2)cc1	.	.	6.6	-5.4	8.2	.	.	.
Cc1ccc(NC(=O)c2ccccc2NS(=O)(=O)c2ccc(F)cc2)cc1S(=O)(=O)N1CCCCC1	-2.3	-2.3	-10.4	2.2	67.5*	2.8	83.1*	52.3*
CCCCN(C)C(=O)c1sc(=O)n(Cc2ccc(Cl)c(Cl)c2)c1C	.	.	-7.6	0.6	-1.6	.	.	.
NNS(=O)(=O)c1ccc2c(c1)Cc1cc(S(=O)(=O)NN)ccc1-2	1.9	-1.5	3.0	10.5	41.9*	98.8*	5.9	4.0
O=C(c1ccccc1C(=O)N1CCN(c2ccccc2)CC1)N1CCN(c2ccccc2)CC1	-8.1	0.8	-0.8	15.4	-30.5	.	.	.
COc1ccc(Sc2ccccc2CN(C)C)cc1OC	-2.6	-0.3	0.4	2.1	-5.8	8.0	.	.
Cc1noc(NS(=O)(=O)c2ccc(NC(=O)c3cccc(S(=O)(=O)N(C)c4ccccc4)c3)cc2)c1C	-1.8	.	6.5	2.1	73.0*	.	81.2*	36.8*
COC(=O)[C@]12C[C@H](CC(=O)N3CCCC3)C(=O)N(CCc3ccc(OC)c(OC)c3)C1=C[C@H](C(C)(C)C)O[C@@H]2C	.	.	.	-1.4	-0.6	.	.	.
O=c1oc2ccccc2c(Nc2cc3ccccc3cc2O)c1[N+](=O)[O-]	-17.1	-2.1	-10.9	4.6	40.7*	43.7	56.4*	20.2*
COc1ccc2c(c1)CNC2CS(=O)(=O)NCc1ccccc1 (stereo not drawn)	.	.	.	-3.9	7.8	.	.	.
CCC(NC(=O)c1ccc2c(ccn2Cc2cccc(-c3ccccc3C(=O)O)c2)c1)c1ccccc1 (stereo not drawn)	.	.	.	11.6	49.1*	.	48.4*	17.8*
S=C(NCCc1ccccc1)Nc1ccc(N2CCCCC2)cc1	-3.0	-1.7	-1.4	1.0	-4.2	46.0	.	.
O=C1CC(N(O)c2ccccc2)C(=O)N1c1ccc(Cl)c(Cl)c1 (stereo not drawn)	-7.4	1.4	-10.0	11.8	21.1	10.8	.	.
CSc1ccc(/C=C/C(=O)NC(=O)c2ccccc2O)cc1	-4.4	2.6	1.3	2.4	38.2*	12.7	25.9	8.7*
COC(=O)[C@H](C(C)C)N(Cc1cn(CC2CCCCC2)nn1)S(=O)(=O)c1ccc(F)cc1Br	.	.	.	-3.3	3.9	.	.	.
O=C(CCC1CCCCC1)Nc1ccc(S(=O)(=O)Nc2nccs2)cc1	6.3	3.2	-16.5	0.0	52.8*	6.2	43.1*	14.2*
COc1cc(C(=O)C(=O)N2CCN(c3ccccc3)CC2)cc2ccccc12	.	.	-9.1	-3.4	10.2	.	.	.
O=C(O)CN1C(=O)/C(=C\c2cc(Br)ccc2OCc2ccc([N+](=O)[O-])cc2)SC1=S	-10.4	-0.7	-14.7	24.1*	76.6*	82.7*	94.4*	75.2*
CC(C)(C)OC(=O)[C@H]1[C@H](c2ccc([N+](=O)[O-])cc2)C2(C(=O)c3ccccc3C2=O)C2c3ccccc3C=NN21 (stereo partly drawn)	11.8	-5.1	-6.4	3.9	36.2*	-1.3	22.4	9.9*
CC1(C(=O)Nc2ccc3c(c2)OCCO3)CCN1C(=O)Cc1ccc(-c2ccccc2)cc1 (stereo not drawn)	.	.	-1.7	1.4	5.2	.	.	.
Cc1[nH]c(=O)nc(SCc2ccc(Cl)c(Cl)c2)c1C#N	15.1	1.3	-4.4	-1.2	37.7*	-25.9	30.4	7.2*
Cc1onc(-c2ccccc2Cl)c1C(=O)Nc1nnc(-c2cccc([N+](=O)[O-])c2)s1	19.4	0.8	5.2	-2.1	41.9*	57.2	34.2	7.4*
COCCN(C)Cc1nc(C(c2ccccc2)c2ccccc2)no1	-1.2	2.4	-9.6	-2.4	-6.8	-2.6	.	.
O=S(=O)(N/N=C1/CC(c2ccccc2)Oc2ccccc21)c1ccccc1 (stereo not drawn)	13.0	.	-5.2	0.5	35.6*	.	32.0	9.6*
COC(=O)C(CC(C)C)N(Cc1ccc(Br)cc1)S(=O)(=O)CCl (stereo not drawn)	.	.	.	-0.5	2.5	.	.	.
SMILES	Rtt109 Vps75	LANA-H2A inh	ABHD5-PLIN5 inh	PRMT1 FP inh	rCAG RNA binder	ALR inh	rCAG binder conf	dCAG dye counter
O=C(O)C/C(=C\c1cc(Cl)c2c(c1)OCO2)c1nc2ccccc2s1	2.6	2.8	-8.0	6.0	46.6*	11.6	45.4*	17.6*
COc1ccc(CCNC(=O)CSc2ccc(-c3cccs3)nn2)cc1OC	-0.6	-2.6	-0.5	-5.2	-3.9	.	.	.
O=C(O)c1cc(N/N=C2/CC(c3ccccc3)Oc3ccccc32)ccc1Cl (stereo not drawn)	8.6	1.0	0.2	6.3	46.2*	97.6*	62.4*	22.4*
CCCN1CCC(=O)N(CCO)CC1	2.4	-3.3	-1.9	-2.3	-1.5	-3.4	.	.
Cc1ccc2c(c1)c1c3n2CCN(C(=O)C2CC2)C3CCC1 (stereo not drawn)	-8.1	1.5	3.5	0.5	8.3	-25.8	.	.
NS(=O)(=O)c1ccc(NS(=O)(=O)c2ccc(NC(=O)c3ccc(-c4ccccc4)cc3)cc2)cc1	-10.6	-6.5	-6.4	0.4	58.7*	2.4	72.0*	38.5*
CCCN(CCC)S(=O)(=O)c1ccc(NS(=O)(=O)c2ccc(F)cc2)cc1	-6.5	-1.5	3.6	2.1	45.9*	-3.1	35.4*	8.4*
CSCCC(C(=O)Nc1c(C)cccc1C)n1c(-c2cnc(C)cn2)nc2ccccc21 (stereo not drawn)	.	.	3.8	-1.3	0.6	.	.	.
Cc1csc(NC(=O)COCC(=O)O)c1-c1nc2ccccc2s1	17.7	4.7	3.8	-5.6	55.5*	64.8	43.2*	9.7*
Cc1ccc(CSc2nc3c(c(SCC(=O)O)n2)CCCC3)cc1	11.9	5.5	-7.5	4.1	35.5*	97.0*	22.7	5.7*
